Calls of active or inactive are those of the source. Unless noted, how the calls were made is not given here.
Key:
[1] = test system: Wnt5a (protein binding on small-molecule microarray); experiment: small molecules binding Wnt5a protein – biophysical, small-molecule microarray, 635/667 nm fluorescence, primary screen (AID 1142); conditions: 635 nm fluorescence, higher = more signal;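 further: fluorescence read at 667 nm with signal to noise per printed feature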
[2] = ATP-based viability of Huh7 replicon cells – cell-based, CellTiter-Glo luminescence, basal, 48 h, cytotoxicity control for HCV replication inhibitor project, primary screen (AID 1143); conditions: higher = more signal, called active from +8 up or from −8 down;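 further: Huh7 hepatoma cells carrying a hepatitis C replication reporter with no stimulus; test concentration not given here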
[3] = Pseudomonas biofilm growth suppression – PAO1 strain, BacTiter-Glo luminescence, LB-PBS, primary screen (AID 1144); conditions: P. aeruginosa PAO1 biofilm, 12 h, higher = more signal
[4] = basal CRE-LacZ reporter activity in PC12 – cell-based, unstimulated, primary screen (AID 1145); conditions: no forskolin, luminescence, 4.5 h, higher = more signal, called active from +8 up or from −8 down
[5] = forskolin-driven CRE-LacZ activity in PC12 – cell-based, CRE-LacZ reporter, forskolin-stimulated, primary screen (AID 1146); conditions: luminescence, 4.5 h, higher = more signal, called active from +8 up or from −8 down;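 further: PC12 cells with 6xCRE LacZ reporter stimulated by forskolin 10 µM; beta-galactosidase reporter signal reflecting CREB driven transcription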
[6] = biological target: Streptavidin (Streptomyces avidinii) (UniProt P22629); experiment: compounds binding control protein streptavidin – biophysical, small-molecule microarray, 635/667 nm fluorescence, artefact control for SMM compound annotation, primary screen (AID 1147); conditions: higher = more signal;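 further: signal reflects streptavidin binding to arrayed compounds as a control protein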
[7] = probe aInhba binding on compound microarray – biochemical, small-molecule microarray, 635/667 nm fluorescence, primary screen (AID 1148); conditions: higher = more signal;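 further: score merges 667nm spot fluorescence with signal-to-noise for antibody binding to printed compounds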
Torsin-1A (Homo sapiens) [8] = biological target: Torsin-1A (Homo sapiens) (UniProt O14656); experiment: TOR1A wild-type binding on microarray – cell lysate, small-molecule microarray, lysate, 635/667 nm, primary screen (AID 1149); conditions: COS7 hTOR1A-WT lysate, 635 nm fluorescence, higher = more signal
Torsin-1A (Homo sapiens) [9] = biological target: Torsin-1A (Homo sapiens) (UniProt O14656); experiment: torsin A mutant lysate binding on microarrays – cell lysate, small-molecule microarray, COS7 lysate, 635/667 nm fluorescence, primary screen (AID 1150); conditions: COS7 hTOR1A mutant lysate, 635 nm fluorescence, higher = more signal;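 further: score pools 667 nm emission and signal to noise measuring lysate protein binding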
[10] = test system: Sonic hedgehog protein (Shh); experiment: Sonic hedgehog microarray binding compounds – biochemical, small-molecule microarray, 635/667 nm fluorescence, primary screen (AID 1151); conditions: 635 nm fluorescence, higher = more signal;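 further: Shh protein binding to compounds spotted on small-molecule microarray slides; score combines spot fluorescence intensity with signal-to-noise across triplicate slides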
[11] = optical density shifts of acrAB sulA E. coli – strain DRC41, OD650, 48 h, E. coli filamentation inducer project, primary screen (AID 1152); conditions: higher = more signal, called active from +8 up or from −8 down;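 further: E. coli MC1000 strain DRC41 lacking acrAB efflux pump and sulA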
[12] = probe aLefty1 binding on compound microarray – biochemical, small-molecule microarray, 635/667 nm fluorescence, primary screen (AID 1153); conditions: higher = more signal;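 further: score merges spot fluorescence with signal-to-noise ratio from the scanned slide images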
[13] = plasmodial surface anion channel blockers, osmotic lysis – cell-based, P. falciparum Indochina, OD700, 1 h, primary screen (AID 1154); conditions: P. falciparum Indochina infected RBC osmotic lysis, higher = more signal, called active from +8 up or from −8 down
[14] = plasmodial surface anion channel blockers, osmotic lysis – cell-based, P. falciparum Indochina, OD700, 2 h, primary screen (AID 1155);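 further: lysis reports solute entry through the parasite surface anion channel PSAC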; conditions: P. falciparum Indochina infected erythrocytes, higher = more signal, called active from +8 up or from −8 down
[15] = changes in parasitized red cell lysis, either direction – P. falciparum Indochina, OD700, 3 h, PSAC antagonist project, primary screen (AID 1156); conditions: P. falciparum-infected erythrocytes, osmotic lysis, higher = more signal, called active from +8 up or from −8 down
[16] = plasmodial surface anion channel blockers, osmotic lysis – cell-based, P. falciparum Indochina, OD700, 18 h, primary screen (AID 1157); conditions: P. falciparum Indochina infected erythrocytes, osmotic lysis OD700, 18 h; higher = more signal, called active from +8 up or from −8 down
[17] = S6 kinase pathway phospho-S6 level changes – cell-based, A549, cytoblot, luminescence, serum-stimulated, primary screen (AID 1158); conditions: 5 h, higher = more signal;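 further: serum-stimulated A549 lung adenocarcinoma cells; signal is phosphorylated S6 detected by cytoblot immunostaining with HRP secondary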
[18] = biological target: NADPH oxidase 2 (Homo sapiens) (UniProt P04839); experiment: compounds shifting NOX2 Amplex Red fluorescence – cell-based, HEK293-NOX2, PMA-stimulated, NOX inhibitor project, primary screen (AID 1159); conditions: 45 min, higher = more signal, called active from +8 up or from −8 down; further: test concentration not given here
[19] = biological target: NADPH oxidase 4 (Homo sapiens) (UniProt Q9NPH5); experiment: compounds shifting NOX4 Amplex Red fluorescence – cell-based, HEK293-NOX4, tetracycline-induced, NOX inhibitor project, primary screen (AID 1160); conditions: HEK293-NOX4, Amplex Red H2O2 fluorescence, 45 min; higher = more signal, called active from +8 up or from −8 down
[20] = biological target: NADPH oxidase 5 (Homo sapiens) (UniProt Q96PH1); experiment: compounds shifting NOX5 Amplex Red fluorescence – cell-based, HEK293-NOX5, NOX inhibitor project, primary screen (AID 1161); conditions: HEK293-NOX5, ionomycin, 45 min, higher = more signal
NADPH oxidase 5 (Homo sapiens), sequence (Q96PH1 whole entry, looked up): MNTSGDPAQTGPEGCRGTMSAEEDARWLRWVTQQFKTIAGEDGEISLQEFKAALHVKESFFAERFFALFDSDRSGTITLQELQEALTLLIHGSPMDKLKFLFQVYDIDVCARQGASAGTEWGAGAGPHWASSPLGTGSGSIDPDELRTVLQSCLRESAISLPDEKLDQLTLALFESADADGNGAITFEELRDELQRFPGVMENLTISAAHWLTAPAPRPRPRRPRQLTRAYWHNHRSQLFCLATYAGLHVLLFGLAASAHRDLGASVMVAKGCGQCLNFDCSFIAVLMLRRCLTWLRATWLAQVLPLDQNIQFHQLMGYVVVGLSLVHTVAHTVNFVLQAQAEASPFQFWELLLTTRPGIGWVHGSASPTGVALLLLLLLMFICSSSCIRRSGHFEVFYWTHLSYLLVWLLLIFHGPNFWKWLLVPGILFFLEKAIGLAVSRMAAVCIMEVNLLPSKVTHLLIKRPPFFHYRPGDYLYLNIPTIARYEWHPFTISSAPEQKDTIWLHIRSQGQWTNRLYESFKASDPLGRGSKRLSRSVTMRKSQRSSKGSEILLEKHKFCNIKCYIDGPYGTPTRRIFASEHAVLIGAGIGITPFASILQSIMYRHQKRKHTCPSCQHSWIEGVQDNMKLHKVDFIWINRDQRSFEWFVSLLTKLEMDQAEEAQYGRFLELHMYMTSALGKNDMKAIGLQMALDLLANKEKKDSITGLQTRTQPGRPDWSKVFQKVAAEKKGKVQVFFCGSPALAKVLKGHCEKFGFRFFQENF

Streptavidin (Streptomyces avidinii), sequence (P22629 whole entry, looked up): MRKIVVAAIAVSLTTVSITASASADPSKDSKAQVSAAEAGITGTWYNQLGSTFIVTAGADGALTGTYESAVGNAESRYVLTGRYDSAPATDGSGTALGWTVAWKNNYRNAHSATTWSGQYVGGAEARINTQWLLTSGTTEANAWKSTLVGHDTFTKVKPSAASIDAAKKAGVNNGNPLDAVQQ
NADPH oxidase 4 (Homo sapiens), sequence (Q9NPH5 whole entry, looked up): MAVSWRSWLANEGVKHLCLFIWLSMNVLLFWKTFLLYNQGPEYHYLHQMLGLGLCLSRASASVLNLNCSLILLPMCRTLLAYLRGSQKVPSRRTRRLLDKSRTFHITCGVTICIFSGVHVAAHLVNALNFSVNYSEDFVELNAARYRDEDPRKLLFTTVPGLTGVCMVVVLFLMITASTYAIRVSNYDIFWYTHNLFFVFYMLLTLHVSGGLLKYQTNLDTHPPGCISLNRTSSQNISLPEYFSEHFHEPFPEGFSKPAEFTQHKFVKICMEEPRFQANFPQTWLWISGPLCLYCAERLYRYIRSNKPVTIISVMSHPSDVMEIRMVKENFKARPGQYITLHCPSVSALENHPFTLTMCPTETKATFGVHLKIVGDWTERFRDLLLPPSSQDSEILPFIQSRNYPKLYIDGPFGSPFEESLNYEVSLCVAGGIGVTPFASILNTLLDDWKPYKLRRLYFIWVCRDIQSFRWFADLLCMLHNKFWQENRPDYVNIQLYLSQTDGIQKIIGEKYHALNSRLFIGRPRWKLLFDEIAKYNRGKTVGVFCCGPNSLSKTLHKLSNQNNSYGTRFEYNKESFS
Torsin-1A (Homo sapiens), sequence (O14656 whole entry, looked up): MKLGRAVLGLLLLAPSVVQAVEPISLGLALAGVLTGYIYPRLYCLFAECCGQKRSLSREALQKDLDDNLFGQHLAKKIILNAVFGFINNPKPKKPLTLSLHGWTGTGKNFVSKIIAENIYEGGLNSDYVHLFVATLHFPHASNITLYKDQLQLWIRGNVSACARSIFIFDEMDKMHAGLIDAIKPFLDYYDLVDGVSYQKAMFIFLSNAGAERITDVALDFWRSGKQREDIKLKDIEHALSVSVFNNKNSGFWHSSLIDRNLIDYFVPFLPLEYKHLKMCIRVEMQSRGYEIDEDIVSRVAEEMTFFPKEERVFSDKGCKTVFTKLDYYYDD
NADPH oxidase 2 (Homo sapiens), sequence (P04839 whole entry, looked up): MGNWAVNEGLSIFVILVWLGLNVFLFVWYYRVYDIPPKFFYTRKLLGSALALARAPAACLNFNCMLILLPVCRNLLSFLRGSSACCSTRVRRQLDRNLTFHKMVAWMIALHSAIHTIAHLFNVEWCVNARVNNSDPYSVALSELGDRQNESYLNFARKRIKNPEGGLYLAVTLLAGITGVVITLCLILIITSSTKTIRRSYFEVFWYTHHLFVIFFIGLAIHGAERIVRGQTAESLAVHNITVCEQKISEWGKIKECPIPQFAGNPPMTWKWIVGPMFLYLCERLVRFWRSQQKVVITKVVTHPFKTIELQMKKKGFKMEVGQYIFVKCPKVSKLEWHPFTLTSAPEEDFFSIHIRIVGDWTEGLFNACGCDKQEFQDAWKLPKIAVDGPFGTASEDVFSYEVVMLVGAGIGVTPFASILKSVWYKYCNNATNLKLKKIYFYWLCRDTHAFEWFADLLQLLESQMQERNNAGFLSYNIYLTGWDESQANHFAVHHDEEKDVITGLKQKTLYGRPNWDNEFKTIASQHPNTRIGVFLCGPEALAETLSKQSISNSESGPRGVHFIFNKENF

NC(=O)NCC#Cc1ccc2c(c1)[C@]1(C(=O)N2)[C@H](C(N)=O)[C@H]2C(=O)O[C@H](c3ccccc3)[C@H](c3ccccc3)N2[C@@H]1c1ccc(O)cc1
composite z-score [1]: 0.0344
z-score [2]: -0.0803 (inactive)
z-score [3]: -0.00225 (inactive)
z-score [4]: 0.712 (inactive)
z-score [5]: -0.0696 (inactive)
composite z-score [6]: -0.104
composite z-score [7]: 1.34
composite z-score (Torsin-1A (Homo sapiens) [8]): 0.2
composite z-score (Torsin-1A (Homo sapiens) [9]): 1
composite z-score [10]: -0.41
z-score [11]: 0.0502 (inactive)
composite z-score [12]: 1.73
z-score [13]: 0.271 (inactive)
z-score [14]: 0.436 (inactive)
z-score [15]: 0.471 (inactive)
z-score [16]: 0.124 (inactive)
z-score [17]: 0.226
z-score [18]: 0.122 (inactive)
z-score [19]: -0.519 (inactive)
z-score [20]: -0.479

COc1ccc(C#Cc2ccc3c(c2)[C@]2(C(=O)N3)[C@H](c3ccccc3OCCO)N3[C@H](c4ccccc4)[C@H](c4ccccc4)OC(=O)[C@H]3[C@@H]2C(=O)Nc2nc3ccccc3s2)cc1
composite z-score [1]: 0.469
z-score [2]: -1.62 (inactive)
z-score [3]: -0.726 (inactive)
z-score [4]: -1.28 (inactive)
z-score [5]: -1.38 (inactive)
composite z-score [6]: 1.09
composite z-score [7]: 1.06
composite z-score (Torsin-1A (Homo sapiens) [8]): 0.0821
composite z-score (Torsin-1A (Homo sapiens) [9]): 0.479
composite z-score [10]: 1.52
z-score [11]: -0.89 (inactive)
composite z-score [12]: 1.78
z-score [13]: 1.35 (inactive)
z-score [14]: 1.67 (inactive)
z-score [15]: 1.46 (inactive)
z-score [16]: 0.457 (inactive)
z-score [17]: -0.0333
z-score [18]: -1.26 (inactive)
z-score [19]: -0.977 (inactive)
z-score [20]: -4.34

CCC(CC)C(O)C1C=CC2C(=O)NC(=O)C2N1Nc1ccc(Cl)cc1Cl (stereo not given)
composite z-score [1]: 0.0146
z-score [2]: -0.776 (inactive)
z-score [3]: 0.34 (inactive)
z-score [4]: 0.243 (inactive)
z-score [5]: -0.273 (inactive)
composite z-score [6]: 0.673
composite z-score [7]: 0.225
composite z-score (Torsin-1A (Homo sapiens) [8]): -0.167
composite z-score (Torsin-1A (Homo sapiens) [9]): 0.418
composite z-score [10]: 0.463
z-score [11]: -1.69 (inactive)
composite z-score [12]: 0.348
z-score [13]: 1.55 (inactive)
z-score [14]: 0.65 (inactive)
z-score [15]: 0.0089 (inactive)
z-score [16]: 1.24 (inactive)
z-score [17]: -1.5
z-score [18]: -0.017 (inactive)
z-score [19]: -4.41 (inactive)
z-score [20]: -2.93

C=CCNC(=O)[C@H]1[C@@H]2C(=O)O[C@@H](c3ccccc3)[C@@H](c3ccccc3)N2[C@@H](c2ccccc2OCCO)[C@]12C(=O)Nc1ccc(C#CCCO)cc12
composite z-score [1]: 0.805
z-score [2]: -3.21 (inactive)
z-score [3]: 0.481 (inactive)
z-score [4]: -0.141 (inactive)
z-score [5]: 4.71 (inactive)
composite z-score [6]: -0.378
composite z-score [7]: -0.0944
composite z-score (Torsin-1A (Homo sapiens) [8]): -0.897
composite z-score (Torsin-1A (Homo sapiens) [9]): -0.202
composite z-score [10]: -0.322
z-score [11]: -0.849 (inactive)
composite z-score [12]: -0.133
z-score [13]: 9.4 (active)
z-score [14]: 1.75 (inactive)
z-score [15]: -0.56 (inactive)
z-score [16]: 0.982 (inactive)
z-score [17]: 0.0418
z-score [18]: 1.76 (inactive)
z-score [19]: -0.546 (inactive)
z-score [20]: 1.93

O=C(NCCN1CCOCC1)[C@@H]1c2ccccc2C(=O)N(C2CCCCC2)[C@H]1c1ccc(CO)cc1
composite z-score [1]: -0.178
z-score [2]: -0.742 (inactive)
z-score [3]: 0.00698 (inactive)
z-score [4]: 0.791 (inactive)
z-score [5]: -0.168 (inactive)
composite z-score [6]: 0.254
composite z-score [7]: -0.153
composite z-score (Torsin-1A (Homo sapiens) [8]): -0.945
composite z-score (Torsin-1A (Homo sapiens) [9]): -0.653
composite z-score [10]: -0.908
z-score [11]: -0.306 (inactive)
composite z-score [12]: -0.007
z-score [13]: 3.9 (inactive)
z-score [14]: 1.22 (inactive)
z-score [15]: 1 (inactive)
z-score [16]: 0.403 (inactive)
z-score [17]: 0.227
z-score [18]: 0.822 (inactive)
z-score [19]: 1.3 (inactive)
z-score [20]: 0.579

O=C1C[C@]2(c3ccc([N+](=O)[O-])cc3)C(=O)N(CC(F)(F)F)c3cc(CO)ccc3[C@H]2N1C1CCCCC1
composite z-score [1]: -0.446
z-score [2]: 0.465 (inactive)
z-score [3]: 1.43 (inactive)
z-score [4]: -0.412 (inactive)
z-score [5]: -0.496 (inactive)
composite z-score [6]: -0.463
composite z-score [7]: -0.0598
composite z-score (Torsin-1A (Homo sapiens) [8]): -0.628
composite z-score (Torsin-1A (Homo sapiens) [9]): -0.611
composite z-score [10]: -0.444
z-score [11]: 0.983 (inactive)
composite z-score [12]: -0.233
z-score [13]: -0.524 (inactive)
z-score [14]: 0.345 (inactive)
z-score [15]: 0.503 (inactive)
z-score [16]: 0.133 (inactive)
z-score [17]: -0.116
z-score [18]: -0.502 (inactive)
z-score [19]: 0.00678 (inactive)
z-score [20]: 0.428

NC(=O)NCC#Cc1ccc2c(c1)[C@]1(C(=O)N2)[C@H](C(=O)Nc2nc3ccccc3s2)[C@H]2C(=O)O[C@H](c3ccccc3)[C@H](c3ccccc3)N2[C@@H]1c1ccccc1OCCO
composite z-score [1]: 0.436
z-score [2]: -4.58 (inactive)
z-score [3]: -1.22 (inactive)
z-score [4]: 0.0776 (inactive)
z-score [5]: -0.327 (inactive)
composite z-score [6]: 2.4
composite z-score [7]: 0.105
composite z-score (Torsin-1A (Homo sapiens) [8]): -0.3
composite z-score (Torsin-1A (Homo sapiens) [9]): 0.0607
composite z-score [10]: 2.04
z-score [11]: 1.07 (inactive)
composite z-score [12]: 1.33
z-score [13]: 1.39 (inactive)
z-score [14]: 0.831 (inactive)
z-score [15]: 1.18 (inactive)
z-score [16]: -0.247 (inactive)
z-score [17]: 1.76
z-score [18]: 0.643 (inactive)
z-score [19]: -0.228 (inactive)
z-score [20]: -3.4

From PubChem BioAssay
